Source: PubChem BioAssay (Broad Institute)
C diff growth: C. difficile growth inhibitors, primary screen, HTS; Clostridium difficile clinical isolate growth, OD600, 24 h; stronger effect = lower value; growth activity, negative = inhibition, % at 16 µg/mL (by protocol); 0.25% of 86,000 active; AID 1259249, 2017;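 active means mean growth activity at or below -80% and every replicate also at or below -80%; inconclusive means mean at or below -80% but some replicate above -80%; inactive means mean growth activity above -80%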;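 further: 0% = DMSO wells and -100% = levofloxacin 16 µg/mL wells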
Pf Dd2 growth: P. falciparum Dd2 growth inhibitors, primary screen, SYBR Green fluorescence, single dose replicates. 72 h; stronger effect = lower value. activity change, % at 10 µM. 2.3% of 94,000 active; in the data active means activity change below about -80%; inconclusive means no clear call, values can overlap the other calls
Tcruzi prolif: T. cruzi intracellular proliferation inhibitors, primary screen, cell-based, beta-gal Tulahuen parasites, NIH3T3 host, luminescence. T. cruzi beta-gal in NIH3T3, GalScreen luminescence, 90 h. AID 624255, 2012. 5.9% of 77,000 active. inhibition, % at 8.34 µM;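 active means mean inhibition above about 93%, with at least 55% of replicates each passing it, limit read from the data, passing the limit was not always enough; inconclusive means only one of those two conditions holds; inactive means neither condition holds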
Starred values were filed as active, the others as inactive; ? = inconclusive; · = not tested or not shown; ! = not confirmed by another sample. The list is not random: actives were taken first. Their share in the collection is about 6.8%.

SMILES	C diff growth	Pf Dd2 growth	Tcruzi prolif
COc1ccc(C#Cc2ccc3c(c2)O[C@H](CN(C)S(=O)(=O)c2ccccc2F)[C@@H](C)CN([C@@H](C)CO)S3(=O)=O)cc1	1	-86*	·
CC(=O)N(C)C[C@H]1Oc2cc(C#CC(C)(C)O)ccc2S(=O)(=O)N([C@H](C)CO)C[C@H]1C	-1	28	·
O=S(=O)(c1ccccc1F)N1CC[C@@H]2[C@@H](CO)Nc3ccc(-c4ccccc4F)cc3[C@@H]21	-1	-12	53
C[C@@H]1CN([C@@H](C)CO)C(=O)c2cccc(NC(=O)Nc3ccc(C(F)(F)F)cc3)c2O[C@@H]1CN(C)Cc1ccc(C(F)(F)F)cc1	-103*	-26	84
CC=Cc1ccc2n(c1=O)C[C@@H]1[C@@H](CO)[C@H](C(=O)NCCc3cn(C)cn3)[C@H]2N1C(=O)CC1CC1 (mixture of isomers)	-1	26	·
CN1C(=O)c2cc(NC(=O)c3ccccc3)ccc2OC[C@H]2O[C@@H](CC(=O)O)CC[C@H]21	-2	-1	4
C[C@@H]1CCCCO[C@H](CN(C)Cc2ccc3c(c2)OCO3)[C@@H](C)CN([C@H](C)CO)C(=O)c2cc(NC(=O)Nc3ccccc3)ccc2O1	0	-8	52
Cc1ccc(S(=O)(=O)Nc2ccc3c(c2)C(=O)N([C@@H](C)CO)C[C@H](C)[C@@H](CN(C)S(=O)(=O)c2cn(C)cn2)O3)cc1	4	14	-3
COc1cccc(S(=O)(=O)N(C)C[C@H]2Oc3ncc(-c4cccc(C(=O)N(C)C)c4)cc3C(=O)N([C@H](C)CO)C[C@@H]2C)c1	-7	-84*	14
Cc1cccc(CN(C)C[C@H]2OCc3cn(nn3)CCCC(=O)N([C@H](C)CO)C[C@@H]2C)c1	-3	21	-69
COc1ccc(-c2cnc3c(c2)C(=O)N([C@H](C)CO)C[C@@H](C)[C@H](CN(C)C(=O)C2CCCCC2)O3)cc1	-6	-24	·
COC(=O)C[C@H]1CC[C@H]2[C@@H](COc3ccc(NC(=O)NC(C)C)cc3C(=O)N2C)O1	-4	11	5
O=S(=O)(c1cccs1)N1CCCCN2[C@H](CO)[C@H](c3ccc(Br)cc3)[C@H]2C1	18	-41	78
COCC#Cc1cnc2c(c1)C(=O)N([C@H](C)CO)C[C@H](C)[C@@H](CN(C)Cc1ccc(-c3ccccc3)cc1)O2	6	-68	80
COc1ccc(S(=O)(=O)N(C)C[C@H]2Oc3ccc(N(C)C)cc3CC(=O)N([C@H](C)CO)C[C@@H]2C)cc1	-5	-31	-6
COc1ccc(NC(=O)N(C)C[C@H]2OCCCC[C@H](C)Oc3ccc(NC(=O)Nc4ccc5c(c4)OCO5)cc3C(=O)N([C@H](C)CO)C[C@@H]2C)cc1	5	0	42
CCCNC(=O)C[C@H]1CC[C@@H]2[C@H](COC[C@H](O)CN2C(=O)Nc2ccc(Cl)c(Cl)c2)O1	-101*!	11	-64
CCN1[C@@H]2c3ccc(C4=CCCCC4)c(=O)n3C[C@H]1[C@H](CO)[C@H]2C(=O)N1CCOCC1	-2	·	17
C[C@H]1CN([C@@H](C)CO)S(=O)(=O)c2ccc(C3=CCCC3)cc2O[C@@H]1CN(C)C(=O)C1CCC1	-26	-27	43
COc1ccc(S(=O)(=O)N(C)C[C@@H]2OCCCC[C@H](C)Oc3ccc(NS(=O)(=O)c4ccc(C)cc4)cc3C(=O)N([C@@H](C)CO)C[C@H]2C)cc1	-5	-56	31
C[C@@H]1CCCCO[C@H](CN(C)Cc2ccc(C(=O)Nc3ccccc3N)cc2)[C@@H](C)CN([C@H](C)CO)C(=O)c2cc(NS(=O)(=O)c3ccc(Cl)cc3)ccc2O1	9	-82*	89
CCC(=O)N(C)C[C@H]1Oc2cc(-c3ccccc3)ccc2S(=O)(=O)N([C@@H](C)CO)C[C@@H]1C	-8	-25	86
CNC[C@@H]1Oc2ccc(NC(=O)CCN3CCOCC3)cc2CC(=O)N([C@H](C)CO)C[C@@H]1C	-2	21	12
C[C@@H]1CN([C@H](C)CO)C(=O)c2cccc(NC(=O)Nc3cccc4ccccc34)c2O[C@@H]1CN(C)C(=O)Nc1ccc2c(c1)OCO2	6	-83*	80
Cc1noc(C)c1NC(=O)Nc1ccc2c(c1)C(=O)N([C@H](C)CO)C[C@@H](C)[C@H](CN(C)Cc1ccc(Cl)c(Cl)c1)OCCCC[C@H](C)O2	10	-86*	76
SMILES	C diff growth	Pf Dd2 growth	Tcruzi prolif
C[C@@H]1CN([C@H](C)CO)C(=O)c2cc(C3=CCCCC3)cnc2O[C@H]1CN(C)Cc1ccccc1C(=O)O	1	0	-44
COc1ccc2c3c(n(C)c2c1)[C@@H](CO)NCC31CN(C(=O)c2cccc(F)c2)C1	0	-82*	·
O=C(C[C@H]1C[C@@H]2c3cc(NC(=O)CC4CC4)ccc3O[C@@H]2[C@H](CO)O1)NCCN1CCCCC1	1	15	-39
COc1ccc(NC(=O)N(C)C[C@H]2OCCCC[C@@H](C)Oc3ccc(NC(=O)Nc4ccc(C(F)(F)F)cc4)cc3C(=O)N([C@H](C)CO)C[C@H]2C)cc1	6	-83*	116*
C[C@@H]1CN([C@@H](C)CO)C(=O)c2cc(NC(=O)Nc3ccccc3)ccc2O[C@H]1CN(C)S(=O)(=O)c1ccc(Cl)cc1	-1	-16	6
COc1ccc2c3c(n(C)c2c1)[C@H](CO)NCC31CN(Cc2ccc(-c3ccccn3)cc2)C1	6	-88*	·
CN1CCN(C(=O)C[C@H]2CC[C@H](NC(=O)Cc3ccccn3)[C@H](CO)O2)CC1	·	-15	-109
C/C=C/c1ccc([C@@H]2[C@@H](CO)N(C(=O)c3cnccn3)C23CN(C(C)=O)C3)cc1	-5	3	·
C[C@H]1CN([C@@H](C)CO)C(=O)Cc2cc(NC(=O)C3CCCCC3)ccc2O[C@@H]1CN(C)Cc1ccc(C(=O)Nc2ccccc2N)cc1	14	-88*	·
COCCNC(=O)C[C@@H]1C[C@@H]2c3cc(NS(C)(=O)=O)ccc3O[C@@H]2[C@H](CO)O1	6	31	30
COc1ccc(S(=O)(=O)N(C)C[C@@H]2Oc3ccc(NC(=O)Nc4cccc5ccccc45)cc3CC(=O)N([C@H](C)CO)C[C@@H]2C)cc1	11	-49	20
O=C(C1CCC1)N1CC2(C1)[C@H](c1ccccc1)[C@H](CO)N2Cc1cncnc1	-3	7	·
CCC(=O)N1CCC2(CC1)CN(Cc1cccc(Cl)c1)[C@H](CO)c1c2c2ccc(OC)cc2n1C	6	-89*	·
C[C@@H]1CN([C@H](C)CO)C(=O)c2cc(NC(=O)Nc3ccccc3)ccc2O[C@@H](C)CCCCO[C@H]1CN(C)C(=O)Nc1ccc(C(F)(F)F)cc1	0	-73	·
C[C@@H]1CN([C@@H](C)CO)C(=O)c2cc(C#Cc3ccccc3F)cnc2O[C@@H]1CN(C)S(C)(=O)=O	·	-9	64
C[C@@H]1CN([C@@H](C)CO)C(=O)c2cccc(NS(=O)(=O)c3ccccc3)c2O[C@H]1CN(C)Cc1ccncc1	-4	31	-18
CCCN(C)C[C@@H]1Oc2cc(C#Cc3cccnc3)ccc2S(=O)(=O)N([C@@H](C)CO)C[C@H]1C	-9	-89*	61
C[C@@H]1CN([C@@H](C)CO)C(=O)c2cccc(NC(=O)Nc3ccccc3)c2O[C@@H]1CN(C)Cc1ccc(C(F)(F)F)cc1	-97*	-62	-28
COc1cccc(C#Cc2ccc([C@@H]3[C@@H](C#N)N(C(=O)C4CCCC4)[C@H]3CO)cc2)c1	36	-70	·
CN1C(=O)c2cc(NC(=O)Nc3ccccc3F)ccc2OC[C@@H]2O[C@H](CC(=O)O)CC[C@H]21	-3	3	-12
CC(C)NC(=O)Nc1cccc2c1O[C@H](CN(C)Cc1ccc(-c3ccccc3)cc1)[C@@H](C)CN([C@@H](C)CO)C2=O	-2	-29	25
C[C@@H]1CN([C@@H](C)CO)C(=O)c2cc(-c3cccc(F)c3)cnc2O[C@H]1CN(C)C(=O)C1CC1	·	19	26
